From PubChem BioAssay AID463173 (ICCB-Longwood Screening Facility, Harvard Medical School, 2010)
Out of some 52,000 compounds screened, about 4,300 (8.3%) were called active. Cut-off read from the data, not from the text of the source: active = survival mostly below about 52% (no sharp cut-off); inactive = mostly above about 56%. The sample as a whole holds a higher share of actives than the screen did.

These compounds were tested on DeltatarO mutant (assay: S. aureus survival, RN4220 and DeltatarO strains – OD600, teichoic acid synthesis inhibitors, primary screen (AID 463173)). Settings: S. aureus RN4220 wild type/DeltatarO growth, OD600, 18 h, stronger effect = lower value, screened at 18.75 µg/mL (by protocol).

Compound	survival
COC(=O)CC1Oc2ccc(Cl)cc2-n2cc(-c3ccccc3)nc21 (configuration not stated)	63% (inactive)
Cc1ccc(OCC(=O)Nc2ccc(-c3nc4ccc(C)cc4o3)cc2)cc1	66% (inactive)
CCCNS(=O)(=O)c1ccc(CCC(=O)NCC2CCCO2)cc1 (configuration not stated)	89% (inactive)
COc1cccc(Cc2nc3ccccc3nc2SCC(=O)N2CCCCC2C)c1 (configuration not stated)	79% (inactive)
COc1ccc2oc(=O)c(C(=O)NCc3ccco3)cc2c1	100% (inactive)
COc1cccc(CN(CCO)Cc2ccccc2)c1OC	91% (inactive)
O=C(Nc1cc(C(F)(F)F)ccc1Cl)c1cnn(-c2ccccc2)c1-n1cccc1	0% (active)
Cc1cc(F)ccc1S(=O)(=O)Nc1ccc2oc3c(c2c1)CC(C)CC3 (configuration not stated)	56% (inactive)
Cc1cccc(-c2nc3c4ccccc4nc(NCc4ccc(Cl)cc4)n3n2)c1	44% (active)
O=C(N=Nc1c(O)[nH]c2ccccc12)C1CC1c1ccccc1 (configuration not stated)	35% (active)
CCOC(=O)c1c(NC(=O)/C=C/c2ccc(OCC)cc2)sc2c1CCC2	145% (inactive)
CNc1nc2ccccc2o1	89% (inactive)
CCN(CC)C(=O)N1c2ccccc2Sc2ccccc21	99% (inactive)
CCCCN(C)CC(O)Cn1cc(/C=C/C(=O)c2ccc(OC)c(OC)c2)c2ccccc21 (configuration not stated)	67% (inactive)
CCOc1ccc(Cn2nnc(C(=O)Nc3cccc(SC)c3)c2N)cc1	30% (active)
COc1ccccc1CNC(=O)c1cccn1-c1nnc(N2CCCC2)s1	92% (inactive)
COc1ccc(-n2ncc(C(=O)NCCN3CCOCC3)c2C2CCN(C(=O)OC(C)(C)C)CC2)cc1	119% (inactive)
CCOc1ccc(CC(=O)Nc2c(C(=O)c3ccc(F)cc3)oc3ccccc23)cc1OCC	42% (active)
Cc1cc(-n2c(C)nc3ccccc3c2=O)ccc1NC(=O)c1ccccc1[N+](=O)[O-]	69% (inactive)

Compound	survival
COc1ccc(Cl)cc1NC(=O)CCn1c(=O)oc2ccccc21	40% (active)
COc1ccc(CCn2c3c(c(=O)[nH]c2=O)C(NC(=O)c2ccccc2)(C(F)(F)F)C(=O)N3)cc1OC (configuration not stated)	58% (inactive)
N#CC1=C(N)SC(N)=C(C#N)C1c1ccc(O)cc1	82% (inactive)
O=S(=O)(Nc1cccc(C(F)(F)F)c1)c1ccc(NS(=O)(=O)c2ccc3c(c2)OCCO3)cc1	6% (active)
COc1ccc(C)cc1S(=O)(=O)NCC(c1cccs1)S(=O)(=O)c1ccc(C)cc1 (configuration not stated)	69% (inactive)
COc1ccc(N2CCN(C(=O)c3cc4c(=O)oc5ccc(C)cc5c4s3)CC2)cc1	111% (inactive)
Cc1nn(CCCC(=O)Nc2ccccc2C(F)(F)F)c(=O)c2c1sc1ccccc12	74% (inactive)
CCOC(=O)c1ccccc1NC(=O)Cn1ccn2nc(-c3ccc(OCC)cc3)cc2c1=O	115% (inactive)
COc1cc(NC(=O)N2CCN(c3cc(-c4noc(C)n4)ccc3C)CC2)cc(OC)c1OC	55% (inactive)
COc1cccc(CNC(=O)Cn2c(=O)oc3cc(S(=O)(=O)N4CCCC4)ccc32)c1	122% (inactive)
CCCNC(=O)CSc1nc2ccccc2nc1Cc1ccc(Cl)cc1	74% (inactive)
COc1ccccc1OCC(=O)Nc1nc2c(s1)CC(C)CC2 (configuration not stated)	69% (inactive)
Cc1ccc(C(Nc2ccccn2)c2ccc3cccnc3c2O)cc1 (configuration not stated)	1% (active)
CCNC(=O)c1ccc(CSc2nc3cccnc3n2Cc2ccc(OC)cc2)cc1	0% (active)
CC(C)c1ccc(NC(=O)CCNS(=O)(=O)c2ccc3c(c2)CCCC(=O)N3)cc1	77% (inactive)
COc1ccc(C(=O)NCc2ccc3c(c2)CCN3C(=O)c2ccncc2)cc1	88% (inactive)
N#CCCCN1C(=O)C(=C(C#N)C#N)c2ccccc21	75% (inactive)
COc1ccccc1-c1noc(-c2ccc(NC3CCCCC3)c([N+](=O)[O-])c2)n1	41% (active)
CS(=O)(=O)N1CCSC1c1ccc(Cl)cc1Cl (configuration not stated)	109% (inactive)

Compound	survival
Cc1cc(OCCn2c(CCNC(=O)C3CCCCC3)nc3ccccc32)ccc1Cl	87% (inactive)
CCNC(=O)CCSc1nnc(-c2ccc(O)cc2)o1	95% (inactive)
CCc1ccc2occ(CC(=O)Nc3sc4c(c3C(=O)NCCOC)CCCC4)c2c1	77% (inactive)
O=C(Cn1c(SCCOc2ccccc2Cl)nc2ccccc21)N1CCOCC1	39% (active)
Cc1ccc(C)c(N2CCN(C(c3ccccc3)c3nnc(-c4ccccc4F)o3)CC2)c1 (configuration not stated)	61% (inactive)
Cc1ccccc1CN1C(=O)c2ccccc2S(=O)(=O)c2ccc(C(=O)OCC3CCCO3)cc21 (configuration not stated)	71% (inactive)
CCc1cccc(C)c1NC(=O)Cn1cnc2c1c(=O)n(C)c(=O)n2C	74% (inactive)
Cc1nnc2c3ccccc3nc(N3CCN(c4cccc(Cl)c4)CC3)n12	92% (inactive)
CCOc1ccc(-c2csc(-c3nc(-c4ccc(Br)s4)cs3)n2)cc1	83% (inactive)
COc1ccc(-c2nnc(SCC(=O)Nc3cccc(C(F)(F)F)c3)nc2-c2ccc(OC)cc2)cc1	87% (inactive)
COC(=O)c1cc2oc(C)cc2n1Cc1cccc(Cl)c1	-8% (active)
O=C(c1cccn1-c1nnc(N2CCCC2)s1)N1CCN(c2ccc(Cl)cc2)CC1	63% (inactive)
COc1ccc(CCC(=O)NCc2nc3cccnc3n2Cc2ccc(F)cc2)cc1	119% (inactive)
CCN(CC)c1ccc(C(=O)N2CCC(c3ccncc3)CC2)cc1	88% (inactive)
O=C1[C@@H]2CSC(c3ccc(F)cc3)N2C(=O)N1c1ccc(Cl)cc1 (some centres not stated)	76% (inactive)
COc1ccccc1N1CCN(CCCNC(=O)Cn2ncc3c([nH]c4ccccc43)c2=O)CC1	55% (inactive)
O=C(Nc1ccc(OC(F)(F)F)cc1)C1CCN(S(=O)(=O)c2cccs2)CC1	21% (active)
Cc1ccc(-c2noc(-c3ccccc3NC(=O)C3CC(=O)N(c4ccc(C)cc4)C3)n2)cc1 (configuration not stated)	48% (inactive)
CCOc1ccc(NC(=O)CCS(=O)(=O)c2ccc(Br)s2)cc1	82% (inactive)
